Screening results as filed in PubChem BioAssay.
In the library only some 1.8% were active in any assay of this set; here they are far more common.
PAD4 inh: blocks human protein arginine deiminase 4; recombinant PAD4, RCA probe fluorescence polarization; 330,000 compounds, 0.41% hits; inhibition, % at 6.36 µM;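 active means percent inhibition above a cutoff equal to the mean of all tested compounds plus 3 SD, cut at about 15% in these data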;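 further: 0% = PAD4 with RCA probe and DMSO and 100% = probe without PAD4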
PME-1 inh: blocks human protein phosphatase methylesterase 1; inhibition, % at 5.9 µM; Q9Y570; recombinant PME-1, FP-Rh probe fluorescence polarization; 320,000 compounds, 0.53% hits;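 active means inhibition above the campaign mean of all compounds plus 3 SD, cut at about 26% in these data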;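 further: competitive labeling of PME-1 active site by serine hydrolase directed probe; 0% = PME-1 with DMSO and 100% = wells lacking PME-1 enzyme; inhibitors block probe labeling so polarization falls and inhibition rises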
LYPLA1 inh: counter-screen for PME1 inhibitors: inhibitors of human LYPLA1 | 320,000 compounds, 0.16% hits | recombinant LYPLA1, FP-Rh probe fluorescence polarization | AID 2174 | inhibition, % at 5.9 µM;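 active means inhibition above the mean of all tested compounds plus 3 SD, set per campaign, cut at about 14% in these data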;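 further: inhibitors block serine hydrolase probe labeling of LYPLA1 so polarization falls; 0% = enzyme with DMSO and 100% = wells lacking LYPLA1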
Target sequence (O75608 whole entry, looked up): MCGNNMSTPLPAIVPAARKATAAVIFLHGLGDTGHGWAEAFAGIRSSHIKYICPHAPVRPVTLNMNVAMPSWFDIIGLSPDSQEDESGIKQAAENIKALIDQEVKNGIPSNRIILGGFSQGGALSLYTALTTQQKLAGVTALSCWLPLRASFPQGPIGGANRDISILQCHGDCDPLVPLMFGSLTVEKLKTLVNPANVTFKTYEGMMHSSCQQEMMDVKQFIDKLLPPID
LYPLA2 inh: blocks human lysophospholipase 2, a PME1 counter-screen. O95372. recombinant LYPLA2, FP-Rh probe fluorescence polarization. inhibition, % at 5.9 µM. 320,000 compounds, 0.38% hits. AID 2177;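 active means inhibition above the screen-wide mean plus 3 SD, limit set per campaign, cut at about 26% in these data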;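 further: 0% = LYPLA2 with DMSO and 100% = wells lacking LYPLA2 enzyme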
GSTO1 inh: counter-screen for RBBP9 inhibitors: inhibitors of human GSTO1. P78417. recombinant GSTO1, activity-based probe fluorescence polarization. inhibition, % at 5.96 µM. 300,000 compounds, 1.1% hits;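 active means inhibition above the campaign mean inhibition plus 3 SD, cut at about 35% in these data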;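 further: 0% = GSTO1-1 with DMSO and 100% = wells lacking GSTO1-1 enzyme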
Target sequence (P78417 whole entry, looked up): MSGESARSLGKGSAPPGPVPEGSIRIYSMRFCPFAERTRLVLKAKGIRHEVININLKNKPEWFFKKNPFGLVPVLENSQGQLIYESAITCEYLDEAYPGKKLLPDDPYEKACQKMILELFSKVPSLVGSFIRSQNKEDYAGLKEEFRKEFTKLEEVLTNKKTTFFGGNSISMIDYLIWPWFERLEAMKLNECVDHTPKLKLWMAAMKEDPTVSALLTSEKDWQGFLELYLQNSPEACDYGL
Fam108B inh: counter-screen for RBBP9 inhibitors: inhibitors of mouse Fam108B; recombinant Fam108B, FP-Rh probe fluorescence polarization; inhibition, % at 9.51 µM; 300,000 compounds, 0.33% hits; AID 1947;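 active means inhibition above the screen mean inhibition plus 3 SD, computed separately per campaign, cut at about 18% in these data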;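 further: inhibitors lower polarization as less probe binds the enzyme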
* = called active by the depositor; . = no result given.

SMILES	PAD4 inh	PME-1 inh	LYPLA1 inh	LYPLA2 inh	GSTO1 inh	Fam108B inh
CCCCn1c(=O)[nH]c2nc3cc(N)ccc3nc2c1=O	14.0	22.8	8.0	15.9	25.0	8.9
CC(C(=O)Nc1ccc(C(=O)O)c(O)c1)N1C(=O)/C(=C\c2ccco2)SC1=S (stereo unspecified)	10.7	-31.0	0.6	-6.7	28.0	19.4*
COC(=O)CCC(=O)OC1(C)C(=O)C2=CN(CCc3ccccn3)C(c3ccc(OC)cc3)=CC2=C(Br)C1=O (stereo unspecified)	-7.6	2.3	0.7	7.0	65.9*	1.2
C=CCn1c(=O)[nH]c2nc3cc(N=CN(C)C)c(C)cc3nc2c1=O	2.5	-6.3	-2.8	-0.7	7.8	2.6
C/C(=N\Nc1nc2ccccc2s1)c1cccs1	3.9	31.7*	0.5	7.8	-4.7	-1.3
Cc1onc(NC(=O)NC(=O)c2c(Cl)cccc2Cl)c1Br	-4.7	26.4*	0.4	1.8	-0.2	-2.6
CCOc1ccc(Oc2cc(N)cc([N+](=O)[O-])c2)cc1	-3.1	-7.1	-4.3	4.3	0.6	1.4
COc1cc2c(c(OC)c1OC)-c1ccc(NC(=O)c3ccc(F)cc3)c(=O)cc1[C@@H](NC(C)=O)CC2	-5.2	31.4*	-2.7	0.3	5.7	24.7*
COc1cc2cc(CCCO)oc(=O)c2cc1OC	0.2	.	.	.	.	.
Cc1ccsc1CN(C)C(=O)CN1C(=O)NC(c2ccccc2)(c2ccccc2)C1=O	-2.4	2.4	0.6	2.0	.	.
CCN(C[C@H]1N[C@@](CC)(C(=O)OC)[C@H]2C(=O)N(Cc3ccccc3)C(=O)[C@@H]12)C(=O)c1ccc(C(C)(C)C)cc1	5.2	.	.	.	.	.
O=S1(=O)N=C(c2ccccc2)c2ccccc21	0.2	-6.8	-2.3	-0.2	1.2	-2.7
CCN1C(=O)[C@H]2[C@@H](c3ccc(-c4cccc(Cl)c4)cc3)N[C@@](Cc3ccccc3)(C(=O)OC)[C@H]2C1=O	1.3	-4.0	-3.2	-3.5	-2.8	-4.2
CC(=O)C(C(C)=O)C1(O)C(=O)c2ccccc2C1=O	-11.7	4.9	2.0	5.0	74.8*	10.5
CCOc1ccc(/C=C2\SC(=S)N(C(C(=O)O)c3ccccc3)C2=O)cc1OC (stereo unspecified)	-3.8	35.5*	1.6	-0.4	-4.8	2.1
Cc1ccc(C(NC(=O)N2CCOCC2)=C(Cl)Cl)cc1F	4.7	-1.7	-0.8	0.7	36.5*	4.4
CCN(CC)C(=O)c1csc(Nc2cccc3ccccc23)n1	-1.3	37.3*	4.9	3.4	7.9	0.8
Cc1ccc(C(=O)NC(=C(Cl)Cl)S(=O)(=O)c2ccccc2)cc1	3.2	0.6	-2.4	-2.7	39.3*	-0.1
Cn1cncc1C#Cc1ccc2c(=O)c3ccccc3oc2c1	-2.8	.	.	.	.	.
CCOC(=O)c1c(OCC)[nH]c2c1cc(O)c1ccccc12	-13.0	39.4*	-6.0	-3.7	34.4	8.9
COc1ccc(C(=O)N/N=C/c2ccc(OC)c(COc3ccccc3)c2)cc1	1.2	-7.0	-0.3	-21.5	-6.8	-1.4
COc1ccc(Cl)cc1NC(=O)CN(C)C(=O)c1cn(-c2ccccc2)nc1-c1cccnc1	-1.4	-5.8	-2.9	3.2	2.4	4.7
C/C(=N\NC(=O)CSCc1ccccc1Cl)c1cc(O)ccc1O	-11.8	4.6	-2.4	3.5	40.4*	4.1
Cc1ccc2nc(=O)c(NNc3ccccc3)cnc2c1	-1.6	41.3*	-3.0	-0.6	-3.4	3.7
C[C@H](CO)N1C[C@H](C)[C@@H](CN(C)Cc2ccncc2)Oc2c(NS(=O)(=O)c3cn(C)cn3)cccc2C1=O	2.0	.	.	.	.	.
COc1cc(/C=N/NC(=O)c2cc(C34CC5CC(CC(C5)C3)C4)[nH]n2)ccc1O	0.3	15.2	-11.1	-12.6	4.1	21.1*
O=c1oc2c(-c3ccc([N+](=O)[O-])cc3)cc(O)cc2s1	-1.6	4.3	-5.0	3.1	78.3*	1.4
O=C(N=Nc1c(O)[nH]c2ccccc12)c1cccs1	3.3	28.1*	2.8	2.4	4.3	5.0
O=C1c2cc(F)ccc2-n2c1nc1ccccc1c2=O	-8.3	1.7	-1.3	-1.3	35.3*	-0.5
